What all share (experiment): DAPPL (digital affinity profiling via proximity ligation, sequencing); 10 mM Tris-HCl pH 7.5, 50 mM NaCl, 1 mM DTT, 4% glycerol, room temperature, 30 min; GST-TFs on glutathione beads, 16-mer random dsDNA library, 0.1% formaldehyde crosslink after washing; high values mean tight binding
Conditions in all cases: protein: recombinant; tags: N-terminal GST; dsDNA, one strand shown

The target in one test is T1, FLI1 (Homo sapiens, UniProt Q01543 1-452).
T1 sequence: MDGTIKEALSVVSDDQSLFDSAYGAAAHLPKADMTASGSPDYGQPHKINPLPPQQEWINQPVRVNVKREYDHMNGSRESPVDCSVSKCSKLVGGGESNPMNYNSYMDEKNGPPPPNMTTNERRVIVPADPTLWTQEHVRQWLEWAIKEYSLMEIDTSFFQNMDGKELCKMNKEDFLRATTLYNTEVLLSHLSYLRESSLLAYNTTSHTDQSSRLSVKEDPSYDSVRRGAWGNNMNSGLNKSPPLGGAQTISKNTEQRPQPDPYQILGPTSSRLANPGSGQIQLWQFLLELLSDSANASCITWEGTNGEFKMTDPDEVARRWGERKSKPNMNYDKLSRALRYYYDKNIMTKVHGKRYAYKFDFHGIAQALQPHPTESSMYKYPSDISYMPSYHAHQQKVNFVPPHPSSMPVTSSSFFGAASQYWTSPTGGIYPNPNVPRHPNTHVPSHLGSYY
The essentials:
(§1)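 After expression in yeast as GST fusions, human transcription factors were bound to glutathione beads, DNA-barcoded and mixed with a tag-only sample. The pools were incubated with 200 nmole of a 16-mer random double-stranded DNA library in Tris/NaCl/DTT/glycerol buffer (30 min, room temperature), washed and crosslinked with 0.1% formaldehyde. Proximity ligation with BsaI/T4 ligase ran for 1 h at 37 °C, before PCR amplification and sequencing on an Illumina NextSeq500. Binding signal is a hexamer's read frequency for a factor divided by its frequency for the tag-only sample.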

The target in the next test is T2, ELK1 (Homo sapiens, UniProt P19419 1-428).
T2 sequence: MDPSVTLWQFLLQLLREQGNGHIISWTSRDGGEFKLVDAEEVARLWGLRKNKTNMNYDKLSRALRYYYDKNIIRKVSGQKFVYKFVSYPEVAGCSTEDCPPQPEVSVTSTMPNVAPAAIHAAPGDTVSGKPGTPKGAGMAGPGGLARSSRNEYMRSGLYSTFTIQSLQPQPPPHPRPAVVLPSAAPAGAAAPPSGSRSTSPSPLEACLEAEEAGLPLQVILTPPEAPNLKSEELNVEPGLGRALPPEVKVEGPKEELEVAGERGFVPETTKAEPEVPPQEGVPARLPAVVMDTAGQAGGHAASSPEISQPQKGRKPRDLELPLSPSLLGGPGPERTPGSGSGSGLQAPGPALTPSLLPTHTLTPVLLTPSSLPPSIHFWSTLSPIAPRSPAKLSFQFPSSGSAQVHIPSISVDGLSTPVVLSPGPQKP
The essentials:
as §1

A further test deals with ELF1 (Homo sapiens, UniProt P32519 1-619). The essentials:
as §1

For a further test, the target named is SPIB (Homo sapiens, UniProt Q01892 1-262). The essentials: as §1
Sequence of SPIB (Q01892 whole entry): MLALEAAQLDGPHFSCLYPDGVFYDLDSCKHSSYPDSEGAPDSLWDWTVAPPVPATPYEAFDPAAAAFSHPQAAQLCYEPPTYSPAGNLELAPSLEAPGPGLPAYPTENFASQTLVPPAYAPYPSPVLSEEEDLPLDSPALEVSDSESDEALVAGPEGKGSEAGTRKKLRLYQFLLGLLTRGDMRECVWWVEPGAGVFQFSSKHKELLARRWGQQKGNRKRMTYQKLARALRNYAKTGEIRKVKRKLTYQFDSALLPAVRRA
The target in a further test is ETV5 (Homo sapiens, UniProt P41161 1-510). The essentials: as §1
Sequence of ETV5 (P41161 whole entry): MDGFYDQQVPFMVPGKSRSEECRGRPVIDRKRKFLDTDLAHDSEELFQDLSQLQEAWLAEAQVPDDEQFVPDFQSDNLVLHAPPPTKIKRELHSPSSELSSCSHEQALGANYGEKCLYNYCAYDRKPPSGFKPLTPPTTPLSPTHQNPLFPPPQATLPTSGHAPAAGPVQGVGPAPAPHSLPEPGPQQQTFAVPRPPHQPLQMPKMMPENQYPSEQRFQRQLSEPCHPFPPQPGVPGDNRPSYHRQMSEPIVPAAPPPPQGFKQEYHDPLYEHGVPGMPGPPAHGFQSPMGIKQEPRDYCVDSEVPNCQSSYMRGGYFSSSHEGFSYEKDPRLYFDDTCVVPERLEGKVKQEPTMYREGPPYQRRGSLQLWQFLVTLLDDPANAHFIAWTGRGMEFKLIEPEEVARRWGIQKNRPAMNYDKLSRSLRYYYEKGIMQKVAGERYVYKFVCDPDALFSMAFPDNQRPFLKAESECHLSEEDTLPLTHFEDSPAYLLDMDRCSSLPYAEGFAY
In a further test the target is T3, SPIC (Homo sapiens, UniProt Q8N5J4 1-248).
T3 sequence: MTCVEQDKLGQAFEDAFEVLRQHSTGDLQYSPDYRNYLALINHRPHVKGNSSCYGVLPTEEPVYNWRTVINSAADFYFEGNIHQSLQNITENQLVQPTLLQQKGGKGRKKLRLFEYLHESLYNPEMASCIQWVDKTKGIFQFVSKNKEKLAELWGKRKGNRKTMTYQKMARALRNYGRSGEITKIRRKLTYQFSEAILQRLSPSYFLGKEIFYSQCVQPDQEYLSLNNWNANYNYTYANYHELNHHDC
The essentials: as §1

In another test the target is ELF4 (Homo sapiens, UniProt Q99607 1-663). The essentials: as §1
Sequence of ELF4 (Q99607 whole entry): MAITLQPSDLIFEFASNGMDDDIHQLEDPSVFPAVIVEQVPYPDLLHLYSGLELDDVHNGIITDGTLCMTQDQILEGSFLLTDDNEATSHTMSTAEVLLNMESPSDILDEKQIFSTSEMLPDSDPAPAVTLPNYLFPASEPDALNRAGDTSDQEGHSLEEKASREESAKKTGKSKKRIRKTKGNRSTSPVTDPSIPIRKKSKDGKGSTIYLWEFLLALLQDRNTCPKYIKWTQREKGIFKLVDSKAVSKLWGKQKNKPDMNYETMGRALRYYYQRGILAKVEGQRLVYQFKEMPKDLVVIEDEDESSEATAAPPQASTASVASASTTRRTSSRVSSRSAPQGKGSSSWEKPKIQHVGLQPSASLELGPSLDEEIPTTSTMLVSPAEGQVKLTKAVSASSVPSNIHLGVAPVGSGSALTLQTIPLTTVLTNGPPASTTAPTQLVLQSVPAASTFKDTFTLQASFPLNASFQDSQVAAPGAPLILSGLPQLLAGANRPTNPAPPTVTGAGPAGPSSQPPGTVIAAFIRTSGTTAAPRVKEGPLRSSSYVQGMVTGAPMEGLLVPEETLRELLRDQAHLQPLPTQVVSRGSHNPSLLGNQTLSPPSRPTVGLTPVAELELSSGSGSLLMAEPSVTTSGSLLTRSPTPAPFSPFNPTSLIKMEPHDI
The next test concerns the target T4, ERF (Homo sapiens, UniProt P50548 1-548).
T4 sequence: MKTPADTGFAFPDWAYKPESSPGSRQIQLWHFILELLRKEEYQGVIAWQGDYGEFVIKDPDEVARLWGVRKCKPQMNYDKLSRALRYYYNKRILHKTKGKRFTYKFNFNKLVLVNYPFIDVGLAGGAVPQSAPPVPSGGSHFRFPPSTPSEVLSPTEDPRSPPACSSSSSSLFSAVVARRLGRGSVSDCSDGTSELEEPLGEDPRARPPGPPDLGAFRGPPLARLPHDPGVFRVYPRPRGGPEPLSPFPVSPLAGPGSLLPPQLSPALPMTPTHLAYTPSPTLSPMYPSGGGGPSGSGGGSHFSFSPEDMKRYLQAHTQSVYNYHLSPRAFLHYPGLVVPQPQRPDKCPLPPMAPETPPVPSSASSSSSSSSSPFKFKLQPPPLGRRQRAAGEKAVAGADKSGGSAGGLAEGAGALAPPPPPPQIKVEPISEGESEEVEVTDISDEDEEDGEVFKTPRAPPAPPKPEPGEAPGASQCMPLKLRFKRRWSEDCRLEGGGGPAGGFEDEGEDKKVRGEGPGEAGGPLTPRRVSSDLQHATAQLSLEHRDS
The essentials:
as §1

Sequence of ELF1 (P32519 whole entry): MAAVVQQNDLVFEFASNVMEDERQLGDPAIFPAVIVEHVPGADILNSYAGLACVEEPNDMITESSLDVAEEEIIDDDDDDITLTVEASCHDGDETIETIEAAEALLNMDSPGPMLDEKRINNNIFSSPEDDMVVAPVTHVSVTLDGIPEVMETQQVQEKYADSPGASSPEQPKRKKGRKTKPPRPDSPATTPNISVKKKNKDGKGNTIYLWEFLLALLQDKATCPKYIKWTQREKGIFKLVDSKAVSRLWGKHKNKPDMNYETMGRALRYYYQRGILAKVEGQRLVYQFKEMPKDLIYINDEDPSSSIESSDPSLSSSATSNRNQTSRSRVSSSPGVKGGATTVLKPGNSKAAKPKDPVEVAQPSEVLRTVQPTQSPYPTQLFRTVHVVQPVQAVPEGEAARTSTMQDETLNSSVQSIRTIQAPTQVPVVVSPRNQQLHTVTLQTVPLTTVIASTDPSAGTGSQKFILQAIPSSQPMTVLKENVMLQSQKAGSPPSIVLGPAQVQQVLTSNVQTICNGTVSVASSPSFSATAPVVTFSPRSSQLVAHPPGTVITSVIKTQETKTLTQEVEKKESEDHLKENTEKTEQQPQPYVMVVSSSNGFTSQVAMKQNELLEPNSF

For the sequence CATCCA, the binding signal with FLI1 was 1.01 fold enrichment (6-mer frequency, TF over GST control); with ELK1 it was 1.06 fold enrichment (6-mer frequency, TF over GST control); in the test with ELF1, 1.02 fold enrichment (6-mer frequency, TF over GST control); in the test with SPIB it was 1 fold enrichment (6-mer frequency, TF over GST control); with ETV5, 1.01 fold enrichment (6-mer frequency, TF over GST control); in the test with SPIC, 1.05 fold enrichment (6-mer frequency, TF over GST control). For the same sequence, the binding signal was 1.02 fold enrichment (6-mer frequency, TF over GST control) with ELF4 and 1.01 fold enrichment (6-mer frequency, TF over GST control) with ERF.

The values above are taken from publication PMC7862700, “An all-to-all approach to the identification of sequence-specific readers for epigenetic DNA modifications on cytosine”.
